What all share (assay): DAPPL (digital affinity profiling via proximity ligation, sequencing); 10 mM Tris-HCl pH 7.5, 50 mM NaCl, 1 mM DTT, 4% glycerol, room temperature, 30 min; GST-TFs on glutathione beads, 16-mer random dsDNA library, 0.1% formaldehyde crosslink after washing; high values mean tight binding
Holding throughout (conditions): protein: recombinant; tags: N-terminal GST; dsDNA, one strand shown

In assay [1] the target is T1, FLI1 (Homo sapiens, UniProt Q01543 1-452).
T1 sequence: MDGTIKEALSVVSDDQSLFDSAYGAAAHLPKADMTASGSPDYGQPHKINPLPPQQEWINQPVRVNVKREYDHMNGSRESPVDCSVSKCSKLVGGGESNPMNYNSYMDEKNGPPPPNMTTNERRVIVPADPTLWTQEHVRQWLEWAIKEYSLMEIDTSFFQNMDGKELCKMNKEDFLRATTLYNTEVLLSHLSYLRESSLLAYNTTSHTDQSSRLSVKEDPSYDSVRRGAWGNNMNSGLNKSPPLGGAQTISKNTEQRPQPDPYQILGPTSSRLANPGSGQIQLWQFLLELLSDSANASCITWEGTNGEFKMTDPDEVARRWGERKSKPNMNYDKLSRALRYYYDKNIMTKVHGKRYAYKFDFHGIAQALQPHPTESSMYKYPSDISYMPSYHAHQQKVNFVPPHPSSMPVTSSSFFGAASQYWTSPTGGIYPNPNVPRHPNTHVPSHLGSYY
The method, boiled down:
(§1)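 Binding signal is each hexamer's read frequency for a factor divided by its frequency in the tag-only sample. The factors were GST-fused human transcription factors from yeast, captured on glutathione beads, DNA-barcoded and pooled with that sample. Pools were incubated with 200 nmole of a random double-stranded 16-mer DNA library in Tris/NaCl/DTT/glycerol buffer at room temperature for 30 min, then washed, crosslinked with 0.1% formaldehyde, proximity-ligated with BsaI/T4 ligase (1 h, 37 °C), PCR-amplified and sequenced on an Illumina NextSeq500.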

Assay [2] deals with T2, ELK1 (Homo sapiens, UniProt P19419 1-428).
T2 sequence: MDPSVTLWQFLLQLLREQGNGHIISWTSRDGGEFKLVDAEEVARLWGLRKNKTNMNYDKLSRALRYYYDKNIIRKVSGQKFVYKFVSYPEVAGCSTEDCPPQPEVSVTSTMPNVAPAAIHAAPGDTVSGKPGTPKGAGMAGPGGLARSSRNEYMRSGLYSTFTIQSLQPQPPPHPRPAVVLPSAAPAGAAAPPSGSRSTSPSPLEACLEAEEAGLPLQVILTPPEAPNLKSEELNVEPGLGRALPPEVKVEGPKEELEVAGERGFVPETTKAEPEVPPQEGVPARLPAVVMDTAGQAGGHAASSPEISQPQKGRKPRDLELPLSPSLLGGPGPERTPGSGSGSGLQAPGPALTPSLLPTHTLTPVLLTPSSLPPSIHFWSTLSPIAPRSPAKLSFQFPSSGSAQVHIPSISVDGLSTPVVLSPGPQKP
Put shortly:
as §1

Assay [3] concerns the target T3, GABPA (Homo sapiens, UniProt Q06546 1-454).
T3 sequence: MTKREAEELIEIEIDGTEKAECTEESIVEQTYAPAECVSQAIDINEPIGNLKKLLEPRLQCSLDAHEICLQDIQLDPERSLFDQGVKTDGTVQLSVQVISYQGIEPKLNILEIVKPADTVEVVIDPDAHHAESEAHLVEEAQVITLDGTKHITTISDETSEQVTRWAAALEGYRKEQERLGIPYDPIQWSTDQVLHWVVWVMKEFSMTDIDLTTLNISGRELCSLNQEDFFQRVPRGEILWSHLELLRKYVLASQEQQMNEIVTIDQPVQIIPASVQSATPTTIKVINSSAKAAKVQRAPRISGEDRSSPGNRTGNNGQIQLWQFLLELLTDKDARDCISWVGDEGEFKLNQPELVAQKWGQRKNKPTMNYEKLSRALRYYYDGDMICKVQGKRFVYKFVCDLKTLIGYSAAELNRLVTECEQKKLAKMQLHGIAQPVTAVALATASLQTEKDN
Put shortly:
as §1

In assay [4] the target is T4, ERG (Homo sapiens, UniProt P11308 1-479).
T4 sequence: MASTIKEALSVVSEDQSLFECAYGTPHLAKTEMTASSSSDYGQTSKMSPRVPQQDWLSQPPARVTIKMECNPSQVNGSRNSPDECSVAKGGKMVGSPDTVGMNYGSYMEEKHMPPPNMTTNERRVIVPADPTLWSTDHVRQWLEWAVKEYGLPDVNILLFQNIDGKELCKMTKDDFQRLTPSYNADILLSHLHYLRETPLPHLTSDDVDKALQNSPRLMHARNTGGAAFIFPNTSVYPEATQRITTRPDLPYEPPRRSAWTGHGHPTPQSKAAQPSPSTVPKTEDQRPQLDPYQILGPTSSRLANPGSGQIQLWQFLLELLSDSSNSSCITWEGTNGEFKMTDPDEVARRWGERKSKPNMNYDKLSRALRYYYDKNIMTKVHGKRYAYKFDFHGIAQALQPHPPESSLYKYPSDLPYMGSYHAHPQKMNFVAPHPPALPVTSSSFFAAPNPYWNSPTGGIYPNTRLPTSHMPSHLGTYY
The method, boiled down: as §1

For assay [5], the target named is ELF1 (Homo sapiens, UniProt P32519 1-619). The method, boiled down: as §1
Sequence of ELF1 (P32519 whole entry): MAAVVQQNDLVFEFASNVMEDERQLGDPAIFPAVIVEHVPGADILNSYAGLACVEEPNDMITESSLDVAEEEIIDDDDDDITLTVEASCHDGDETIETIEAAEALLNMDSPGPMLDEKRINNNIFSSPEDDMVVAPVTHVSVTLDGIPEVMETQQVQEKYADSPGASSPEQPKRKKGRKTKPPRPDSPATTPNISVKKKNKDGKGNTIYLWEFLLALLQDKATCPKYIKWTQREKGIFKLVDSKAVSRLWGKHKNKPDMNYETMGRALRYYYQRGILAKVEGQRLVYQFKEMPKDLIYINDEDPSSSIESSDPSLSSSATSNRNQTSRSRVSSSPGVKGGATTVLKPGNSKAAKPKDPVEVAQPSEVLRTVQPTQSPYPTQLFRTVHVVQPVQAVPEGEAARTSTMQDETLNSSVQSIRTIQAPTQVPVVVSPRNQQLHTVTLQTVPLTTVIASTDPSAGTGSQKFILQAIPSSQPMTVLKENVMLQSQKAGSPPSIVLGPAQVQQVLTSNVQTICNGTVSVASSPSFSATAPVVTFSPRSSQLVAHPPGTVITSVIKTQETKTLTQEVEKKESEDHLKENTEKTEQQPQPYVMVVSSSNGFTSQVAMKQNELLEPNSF
For assay [6], the target named is T5, EHF (Homo sapiens, UniProt Q9NZC4 1-300).
T5 sequence: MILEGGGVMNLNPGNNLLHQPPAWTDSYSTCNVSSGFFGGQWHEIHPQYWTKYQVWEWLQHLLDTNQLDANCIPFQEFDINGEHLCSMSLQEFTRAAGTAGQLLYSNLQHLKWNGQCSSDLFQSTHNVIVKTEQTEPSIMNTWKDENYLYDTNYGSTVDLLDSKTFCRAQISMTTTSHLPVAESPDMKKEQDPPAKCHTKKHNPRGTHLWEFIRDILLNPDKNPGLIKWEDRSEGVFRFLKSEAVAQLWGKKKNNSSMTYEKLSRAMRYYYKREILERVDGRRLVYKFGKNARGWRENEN
The method, boiled down:
as §1

Assay [7] addresses SPI1 (Homo sapiens, UniProt P17947 1-270). The method, boiled down: as §1
In assay [8] the target is SPIB (Homo sapiens, UniProt Q01892 1-262). Put shortly:
as §1

Assay [9] deals with T6, ELK3 (Homo sapiens, UniProt P41970 1-407).
T6 sequence: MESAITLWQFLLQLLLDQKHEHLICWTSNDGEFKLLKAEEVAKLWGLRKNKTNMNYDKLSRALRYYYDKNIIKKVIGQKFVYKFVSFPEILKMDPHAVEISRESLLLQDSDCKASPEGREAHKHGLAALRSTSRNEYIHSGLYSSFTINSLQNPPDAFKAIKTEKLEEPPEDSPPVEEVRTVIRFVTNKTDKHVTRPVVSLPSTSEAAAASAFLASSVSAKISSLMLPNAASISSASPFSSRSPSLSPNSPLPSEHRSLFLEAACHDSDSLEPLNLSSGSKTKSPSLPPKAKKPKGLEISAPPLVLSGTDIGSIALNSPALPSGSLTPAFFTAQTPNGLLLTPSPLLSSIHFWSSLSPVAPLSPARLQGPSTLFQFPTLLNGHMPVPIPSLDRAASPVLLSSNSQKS
Put shortly:
as §1

Assay [10] concerns the target T7, FEV (Homo sapiens, UniProt Q99581 1-238).
T7 sequence: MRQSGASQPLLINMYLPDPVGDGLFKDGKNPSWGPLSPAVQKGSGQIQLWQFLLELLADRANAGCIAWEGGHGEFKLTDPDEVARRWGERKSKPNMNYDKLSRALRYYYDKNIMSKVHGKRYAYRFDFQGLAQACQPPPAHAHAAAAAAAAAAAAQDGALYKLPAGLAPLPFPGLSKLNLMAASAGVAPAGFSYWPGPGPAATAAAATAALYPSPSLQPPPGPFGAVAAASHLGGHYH
Put shortly: as §1

The target of assay [11] is ETV5 (Homo sapiens, UniProt P41161 1-510). The method, boiled down: as §1
Sequence of ETV5 (P41161 whole entry): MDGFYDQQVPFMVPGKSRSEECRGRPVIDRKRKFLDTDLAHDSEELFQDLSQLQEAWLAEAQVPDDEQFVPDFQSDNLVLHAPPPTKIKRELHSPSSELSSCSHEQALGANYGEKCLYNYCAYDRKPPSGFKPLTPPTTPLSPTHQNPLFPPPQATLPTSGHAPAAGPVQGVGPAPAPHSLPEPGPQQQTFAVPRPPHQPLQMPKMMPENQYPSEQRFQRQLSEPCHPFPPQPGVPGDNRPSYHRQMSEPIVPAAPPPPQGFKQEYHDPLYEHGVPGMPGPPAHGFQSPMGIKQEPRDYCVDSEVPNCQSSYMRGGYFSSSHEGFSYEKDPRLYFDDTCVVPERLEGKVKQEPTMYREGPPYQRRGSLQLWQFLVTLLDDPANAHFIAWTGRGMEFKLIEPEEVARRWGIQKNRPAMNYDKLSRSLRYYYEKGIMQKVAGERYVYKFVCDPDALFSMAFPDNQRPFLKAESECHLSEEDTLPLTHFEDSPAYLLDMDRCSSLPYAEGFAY
Assay [12] has as its target T8, SPIC (Homo sapiens, UniProt Q8N5J4 1-248).
T8 sequence: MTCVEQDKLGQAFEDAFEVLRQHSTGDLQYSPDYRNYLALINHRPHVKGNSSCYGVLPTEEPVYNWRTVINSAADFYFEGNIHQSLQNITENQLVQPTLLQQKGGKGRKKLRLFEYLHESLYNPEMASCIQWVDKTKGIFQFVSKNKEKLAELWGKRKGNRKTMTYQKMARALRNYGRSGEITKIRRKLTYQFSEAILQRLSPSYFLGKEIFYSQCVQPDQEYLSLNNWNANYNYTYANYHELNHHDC
The method, boiled down: as §1

The target in assay [13] is ELF4 (Homo sapiens, UniProt Q99607 1-663). Put shortly:
as §1

The target of assay [14] is T9, ELK4 (Homo sapiens, UniProt P28324-2 1-405).
T9 sequence: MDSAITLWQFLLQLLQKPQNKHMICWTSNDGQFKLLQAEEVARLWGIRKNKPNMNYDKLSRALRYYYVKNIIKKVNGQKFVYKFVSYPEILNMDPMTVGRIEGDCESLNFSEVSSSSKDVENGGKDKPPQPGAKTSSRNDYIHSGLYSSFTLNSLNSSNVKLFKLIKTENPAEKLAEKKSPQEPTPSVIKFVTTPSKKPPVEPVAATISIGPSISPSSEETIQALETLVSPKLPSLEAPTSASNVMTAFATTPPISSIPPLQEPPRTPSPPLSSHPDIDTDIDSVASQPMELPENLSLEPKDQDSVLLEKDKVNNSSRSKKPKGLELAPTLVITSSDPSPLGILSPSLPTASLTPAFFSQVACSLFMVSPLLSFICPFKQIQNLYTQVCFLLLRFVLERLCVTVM
Put shortly: as §1

The target in assay [15] is T10, ETV2 (Homo sapiens, UniProt O00321 1-342).
T10 sequence: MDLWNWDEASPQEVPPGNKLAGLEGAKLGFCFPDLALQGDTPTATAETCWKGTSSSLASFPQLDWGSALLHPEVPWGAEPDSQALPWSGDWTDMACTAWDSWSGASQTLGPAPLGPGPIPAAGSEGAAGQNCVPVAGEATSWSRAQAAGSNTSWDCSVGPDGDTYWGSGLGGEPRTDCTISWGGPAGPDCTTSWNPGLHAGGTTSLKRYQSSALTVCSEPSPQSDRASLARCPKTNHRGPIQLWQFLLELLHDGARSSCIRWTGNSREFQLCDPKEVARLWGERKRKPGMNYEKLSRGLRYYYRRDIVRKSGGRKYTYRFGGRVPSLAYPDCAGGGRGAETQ
Put shortly: as §1

The target in assay [16] is T11, ELF3 (Homo sapiens, UniProt P78545 1-371).
T11 sequence: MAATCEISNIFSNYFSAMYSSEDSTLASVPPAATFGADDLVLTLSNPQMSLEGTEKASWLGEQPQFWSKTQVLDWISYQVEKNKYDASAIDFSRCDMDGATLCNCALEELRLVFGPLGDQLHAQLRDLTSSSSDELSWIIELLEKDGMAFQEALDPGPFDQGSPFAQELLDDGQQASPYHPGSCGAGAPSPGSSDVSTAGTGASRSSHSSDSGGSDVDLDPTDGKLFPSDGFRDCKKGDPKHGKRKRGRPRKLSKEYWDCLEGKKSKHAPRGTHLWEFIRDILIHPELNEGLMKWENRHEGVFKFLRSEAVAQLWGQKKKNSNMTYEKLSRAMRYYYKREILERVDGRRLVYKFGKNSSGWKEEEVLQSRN
Put shortly:
as §1

The target of assay [17] is CRX (Homo sapiens, UniProt O43186 1-299). The method, boiled down: as §1
Sequence of CRX (O43186 whole entry): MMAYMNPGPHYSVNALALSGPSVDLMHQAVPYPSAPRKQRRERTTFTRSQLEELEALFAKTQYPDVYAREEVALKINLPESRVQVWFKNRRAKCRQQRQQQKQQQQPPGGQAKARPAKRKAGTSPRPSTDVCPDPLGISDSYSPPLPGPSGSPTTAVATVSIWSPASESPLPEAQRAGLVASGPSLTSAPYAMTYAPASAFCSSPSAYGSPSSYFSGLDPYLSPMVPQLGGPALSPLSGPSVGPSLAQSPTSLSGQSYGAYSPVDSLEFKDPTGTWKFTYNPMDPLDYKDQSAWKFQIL
Assay [18] concerns the target ETV1 (Homo sapiens, UniProt P50549 1-477). Put shortly:
as §1

These results are taken from article PMC7862700, “An all-to-all approach to the identification of sequence-specific readers for epigenetic DNA modifications on cytosine”.

Sequence of SPIB (Q01892 whole entry): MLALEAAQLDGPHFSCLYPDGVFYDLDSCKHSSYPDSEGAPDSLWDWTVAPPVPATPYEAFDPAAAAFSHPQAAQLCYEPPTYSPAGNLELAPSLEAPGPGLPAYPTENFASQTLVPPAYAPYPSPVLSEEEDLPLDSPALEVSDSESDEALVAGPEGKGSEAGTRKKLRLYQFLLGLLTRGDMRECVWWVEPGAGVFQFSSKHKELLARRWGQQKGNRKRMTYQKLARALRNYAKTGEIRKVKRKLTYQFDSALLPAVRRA
Sequence of ETV1 (P50549 whole entry): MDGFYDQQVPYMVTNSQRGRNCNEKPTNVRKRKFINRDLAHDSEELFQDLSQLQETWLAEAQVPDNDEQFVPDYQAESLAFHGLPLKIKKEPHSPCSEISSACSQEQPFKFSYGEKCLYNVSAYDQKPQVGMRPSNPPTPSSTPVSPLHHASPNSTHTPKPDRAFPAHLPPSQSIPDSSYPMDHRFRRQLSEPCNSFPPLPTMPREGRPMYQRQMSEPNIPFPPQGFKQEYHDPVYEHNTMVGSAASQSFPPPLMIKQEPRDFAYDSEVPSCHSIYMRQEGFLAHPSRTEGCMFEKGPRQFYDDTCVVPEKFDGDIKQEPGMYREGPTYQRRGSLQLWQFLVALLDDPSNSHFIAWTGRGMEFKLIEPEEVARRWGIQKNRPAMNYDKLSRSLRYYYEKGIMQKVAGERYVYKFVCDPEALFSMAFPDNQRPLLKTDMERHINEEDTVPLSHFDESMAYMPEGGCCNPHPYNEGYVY
Sequence of ELF4 (Q99607 whole entry): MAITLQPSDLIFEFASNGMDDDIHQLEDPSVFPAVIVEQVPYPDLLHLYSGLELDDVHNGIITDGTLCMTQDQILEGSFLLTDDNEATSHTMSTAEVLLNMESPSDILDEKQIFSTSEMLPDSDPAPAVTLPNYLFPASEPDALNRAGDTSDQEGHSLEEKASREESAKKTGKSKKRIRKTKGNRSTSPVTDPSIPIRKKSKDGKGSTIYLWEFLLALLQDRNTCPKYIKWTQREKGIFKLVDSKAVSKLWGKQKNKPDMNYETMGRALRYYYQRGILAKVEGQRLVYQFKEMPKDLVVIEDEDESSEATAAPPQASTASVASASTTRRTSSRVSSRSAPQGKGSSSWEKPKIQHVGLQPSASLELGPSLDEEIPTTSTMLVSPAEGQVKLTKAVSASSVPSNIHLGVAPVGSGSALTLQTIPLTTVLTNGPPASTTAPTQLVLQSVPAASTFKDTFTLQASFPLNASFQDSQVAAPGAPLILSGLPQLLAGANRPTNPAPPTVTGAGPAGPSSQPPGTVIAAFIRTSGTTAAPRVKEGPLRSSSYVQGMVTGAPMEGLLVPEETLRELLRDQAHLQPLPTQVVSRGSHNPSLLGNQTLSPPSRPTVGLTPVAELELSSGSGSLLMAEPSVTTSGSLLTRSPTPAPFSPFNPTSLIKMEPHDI

Turning to CCTACC, the binding signal in [1] is 1.21 fold enrichment (6-mer frequency, TF over GST control); in assay [2] it was 1.37 fold enrichment (6-mer frequency, TF over GST control); in assay [3], 1.39 fold enrichment (6-mer frequency, TF over GST control); in assay [4], 1.29 fold enrichment (6-mer frequency, TF over GST control); in [5], 1.28 fold enrichment (6-mer frequency, TF over GST control); in assay [6] it was 1.33 fold enrichment (6-mer frequency, TF over GST control). The binding signal was 1.31 fold enrichment (6-mer frequency, TF over GST control) in [7]; 1.38 fold enrichment (6-mer frequency, TF over GST control) in assay [8]; 1.27 fold enrichment (6-mer frequency, TF over GST control) in assay [9]; 1.29 fold enrichment (6-mer frequency, TF over GST control) in assay [10]; 1.35 fold enrichment (6-mer frequency, TF over GST control) in assay [11]; 1.36 fold enrichment (6-mer frequency, TF over GST control) in assay [12]. Moreover, the binding signal in assay [13] is 1.4 fold enrichment (6-mer frequency, TF over GST control); in assay [14] it was 1.22 fold enrichment (6-mer frequency, TF over GST control); in [15], 1.38 fold enrichment (6-mer frequency, TF over GST control); in assay [16], 1.1 fold enrichment (6-mer frequency, TF over GST control); in assay [17] it was 1.07 fold enrichment (6-mer frequency, TF over GST control); in assay [18] it was 1.47 fold enrichment (6-mer frequency, TF over GST control).
For the sequence TACCGC, the binding signal is 1.16 fold enrichment (6-mer frequency, TF over GST control) in [1]; 1.07 fold enrichment (6-mer frequency, TF over GST control) in assay [2]; 1.02 fold enrichment (6-mer frequency, TF over GST control) in [3]; 1.08 fold enrichment (6-mer frequency, TF over GST control) in assay [4]; 1.02 fold enrichment (6-mer frequency, TF over GST control) in [5]; 1.11 fold enrichment (6-mer frequency, TF over GST control) in assay [6]. For the same sequence, the binding signal in [7] was 1.19 fold enrichment (6-mer frequency, TF over GST control); in assay [8], 1.09 fold enrichment (6-mer frequency, TF over GST control); in [9] it was 1.13 fold enrichment (6-mer frequency, TF over GST control); in assay [10], 1.13 fold enrichment (6-mer frequency, TF over GST control); in [11], 1.06 fold enrichment (6-mer frequency, TF over GST control); in assay [12], 1.15 fold enrichment (6-mer frequency, TF over GST control). Moreover, the binding signal was 1.1 fold enrichment (6-mer frequency, TF over GST control) in assay [13]; 1.14 fold enrichment (6-mer frequency, TF over GST control) in assay [14]; 1.16 fold enrichment (6-mer frequency, TF over GST control) in [15]; 1.23 fold enrichment (6-mer frequency, TF over GST control) in assay [16]; 1.03 fold enrichment (6-mer frequency, TF over GST control) in [17]; 1.06 fold enrichment (6-mer frequency, TF over GST control) in assay [18].
